Vc quorum ag = induces V. cholerae light production without autoinducers; AID 588436; 350,000 compounds, 0.16% hits; activation, % at 18.7 µM; V. cholerae BH1578 lux reporter, luminescence, 6 h; in the data active means activation mostly above about 9.7%, no sharp cut-off
Mtb BioA inh = BioA (M. tuberculosis) enzyme inhibition. purified M. tuberculosis BioA enzyme, plate reader. AID 602481. inhibition, % at 9.99 µM. 360,000 compounds, 0.096% hits; in the data active means inhibition above about 40%
DUSP3 inh = DUSP3 (human) phosphatase inhibition; P51452; recombinant VHR phosphatase, pNPP absorbance; inhibition, % at 13.3 µM; 290,000 compounds, 0.52% hits; AID 1654; in the data active means inhibition above about 50%
Yp Topo-I inh = inhibitors of Yersinia pestis topoisomerase I; Y. pestis Topo-I cleavage product accumulation, plate reader; activity, % at 10 µM; 360,000 compounds, 0.064% hits; AID 504884; in the data active means activity above about 50%, passing the limit was not always enough
TcdB GH inh = inhibitors of Clostridioides difficile toxin B glycohydrolase; P18177; AID 652162; 350,000 compounds, 0.24% hits; inhibition, % at 9.99 µM; TcdB glycohydrolase enzymatic assay, plate reader; in the data active means inhibition above about 10%
The depositor's hits bear a star. A selection: hits, their analogues and other compounds. The true share with any hit is near 0.73%.

For O=C(C[C@H]1C[C@H]2c3cc(NC(=O)c4ccc5c(c4)OCO5)ccc3O[C@H]2[C@@H](CO)O1)NCc1cccnc1 the results were Mtb BioA inh 0 and TcdB GH inh 1.
Screening CN1C(=O)/C(=C/c2ccccc2F)Sc2ccc(C(=O)NCC3CCCO3)cc21 (stereo not drawn) returned Vc quorum ag 0, Mtb BioA inh 3, DUSP3 inh -9, Yp Topo-I inh 24 and TcdB GH inh 2.
For CO[C@H]1CN(C)C(=O)c2cc(NC(=O)c3ccccc3)ccc2OC[C@H](C)N(C(=O)C2CC2)C[C@@H]1C the results were Mtb BioA inh -1 and TcdB GH inh 2.
For CCC(=O)Nc1nnc(SCC(=O)N2c3ccccc3CC2C)s1 (stereo not drawn) the results were Vc quorum ag 17*, Mtb BioA inh 1, DUSP3 inh 3 and Yp Topo-I inh 11.
`C[C@H](CO)N1C[C@H](C)[C@@H](CN(C)C(=O)Nc2ccc(C(F)(F)F)cc2)Oc2ccc(NC(=O)Cc3cn(C)c4ccccc34)cc2CC1=O` gave Mtb BioA inh 1 and TcdB GH inh 0.
For C[C@H]1CN([C@@H](C)CO)C(=O)c2cc(-c3ccc(F)cc3)cnc2O[C@@H]1CN(C)S(C)(=O)=O the results were Mtb BioA inh 1 and TcdB GH inh 0.
Screening CCn1c(C)nc2cc(C(=O)N/N=C/c3ccc(O)cc3)ccc21 returned Vc quorum ag 0, DUSP3 inh -8, Yp Topo-I inh 0 and TcdB GH inh 14*.
`CCOC(=O)C1CCN(C(C(=O)Nc2ccc3c(c2)OCCO3)c2ccccc2)CC1` (stereo not drawn) gave Mtb BioA inh 0, DUSP3 inh 53* and Yp Topo-I inh 33.
For Cc1ccc2c(c1)/C(=C/c1ccccc1C)C(=O)N2 the results were Vc quorum ag -1, Mtb BioA inh -1, DUSP3 inh 10, Yp Topo-I inh 0 and TcdB GH inh 12*.
`Cc1ccc(Cc2c(-c3ccc(C)cc3)nc3ccc(Cl)cn23)cc1` gave Vc quorum ag 0, Mtb BioA inh -2, Yp Topo-I inh -5 and TcdB GH inh 11*.
For CC(=O)NC(c1ccccc1)c1cc(Cl)c2cccnc2c1O (stereo not drawn) the results were Vc quorum ag 0, Mtb BioA inh -2, DUSP3 inh -8, Yp Topo-I inh -15 and TcdB GH inh 1.
CCCn1nnnc1NCc1ccc(F)cc1 was read as Vc quorum ag inactive, DUSP3 inh -23, Yp Topo-I inh -5 and TcdB GH inh 0.
`CC(C)CC(NC(N)=O)C(=O)Nc1ccc(Cl)c(Cl)c1` (stereo not drawn) gave Vc quorum ag 0, DUSP3 inh 51*, Yp Topo-I inh 1 and TcdB GH inh 1.
Screening Cc1ccc(C(=O)c2no[n+]([O-])c2C(=O)c2ccc(C)cc2)cc1 returned Vc quorum ag inactive, DUSP3 inh 54*, Yp Topo-I inh -7 and TcdB GH inh 0.
CCOC(=O)CNc1nc(C(C)(C)C)nc2c1nnn2Cc1ccccc1 was read as Vc quorum ag 2, Mtb BioA inh -1, DUSP3 inh 20, Yp Topo-I inh 59* and TcdB GH inh 1.
For CNCC(=O)Nc1ccc(Cl)c(C(F)(F)F)c1 the results were Vc quorum ag 0, DUSP3 inh 20, Yp Topo-I inh 12 and TcdB GH inh 0.
Cc1noc(C)c1NC(=O)N[C@H]1CC[C@@H](CC(=O)N2CCCCC2)O[C@H]1CO was read as Mtb BioA inh 4 and TcdB GH inh 2.
Cc1nnc(NC(=O)CSc2nnc3c(n2)[nH]c2ccc(Br)cc23)s1 was read as Vc quorum ag 0, DUSP3 inh 60*, Yp Topo-I inh 16 and TcdB GH inh 2.
For O=C(COC(=O)CCC1CCCC1)Nc1ccccc1Sc1ccccc1 the results were Vc quorum ag 0, DUSP3 inh -6, Yp Topo-I inh 64* and TcdB GH inh 0.
COc1ccc(C)cc1N(CC(=O)Nc1ccc(S(=O)(=O)N2CCOCC2)cc1)S(C)(=O)=O was read as Vc quorum ag 0, Mtb BioA inh -1, DUSP3 inh 21, Yp Topo-I inh 17 and TcdB GH inh 0.
For Cc1ccc(CNCCCn2cnc(C(=O)Nc3ccc(C)c(C)c3)n2)o1 the results were Vc quorum ag -1, Mtb BioA inh -1, Yp Topo-I inh 8 and TcdB GH inh 14*.
Screening CC(=O)c1ccc(OCC(=O)NC2CCCCCC2)cc1 returned Vc quorum ag -2, Mtb BioA inh 1, Yp Topo-I inh -8 and TcdB GH inh -1.
Cc1ccc(CN2CCCN(Cc3ccc(C)cc3)S2(=O)=O)cc1 was read as Vc quorum ag 0, Mtb BioA inh 0, DUSP3 inh -28, Yp Topo-I inh 5 and TcdB GH inh 0.
`O=S(=O)(N[C@@H]1CC[C@@H](CCn2cc(C3(O)CCCC3)nn2)O[C@@H]1CO)c1ccccc1` gave Mtb BioA inh 0 and TcdB GH inh 0.
For CCOC(=O)CCC(=O)NCc1ccc2c(c1)cc(C)n2C the results were Vc quorum ag 0, Mtb BioA inh 0, DUSP3 inh -5 and Yp Topo-I inh 6.
C=CCn1cnc2c(c1=O)c1nc3ccccc3nc1n2/N=C/c1cccc(OC)c1OC was read as Vc quorum ag 8, Mtb BioA inh 2, DUSP3 inh 101*, Yp Topo-I inh -2 and TcdB GH inh 1.
For COCC(=O)Nc1ccc2c(c1)C(=O)N(C)C[C@H](OC)[C@H](C)CN(CCc1ccccc1)[C@H](C)CO2 the results were Mtb BioA inh 1 and TcdB GH inh -1.
For O=C(C[C@H]1C=C[C@H](NC(=O)c2ccc3c(c2)OCO3)[C@H](CO)O1)NCc1ccc(F)cc1 the results were TcdB GH inh 1.
Screening NS(=O)(=O)c1cccc(NC(=O)c2ccc(NS(=O)(=O)c3cccc([N+](=O)[O-])c3)cc2)c1 returned Vc quorum ag inactive, Mtb BioA inh 0, Yp Topo-I inh -7 and TcdB GH inh 12*.
CC(C)(C)N1C(=O)c2ccc(C(=O)Nc3ccc(O)cc3)cc2C1=O was read as Vc quorum ag inactive, Mtb BioA inh 5, DUSP3 inh 1, Yp Topo-I inh 10 and TcdB GH inh 22*.
`Fc1cccc(NC(=S)NNc2c3ccccc3nc3ccccc23)c1` gave Vc quorum ag inactive, DUSP3 inh -2, Yp Topo-I inh -8 and TcdB GH inh 20*.
`Cc1cc(C(=O)OCC(=O)Nc2ccccc2C#N)c(C)o1` gave Vc quorum ag 390*, Mtb BioA inh -2, Yp Topo-I inh 1 and TcdB GH inh 1.
`C[C@@H]1CCCCO[C@@H](CN(C)Cc2ccc3c(c2)OCO3)[C@@H](C)CN([C@@H](C)CO)C(=O)c2cc(NC(=O)CCCN(C)C)ccc2O1` gave Mtb BioA inh -2 and TcdB GH inh 0.
Cc1ccc(S(=O)(=O)N2CCC(C(=O)OCc3ccccc3)CC2)cc1C was read as Vc quorum ag -2, Mtb BioA inh -1, Yp Topo-I inh 35 and TcdB GH inh 2.

Assay outcomes deposited in PubChem by several laboratories.
